Reference: PubChem BioAssay

target: Homeobox protein Hox-A13 (Mus musculus) (UniProt Q62424); test: inhibitors of HoxA13-DNA binding, primary screen, biochemical, fluorescence polarization, labeled oligonucleotide (AID 1185); conditions: 15 min, higher = more signal, called active from +8 up or from −8 down
Sequence (Q62424 whole entry, looked up): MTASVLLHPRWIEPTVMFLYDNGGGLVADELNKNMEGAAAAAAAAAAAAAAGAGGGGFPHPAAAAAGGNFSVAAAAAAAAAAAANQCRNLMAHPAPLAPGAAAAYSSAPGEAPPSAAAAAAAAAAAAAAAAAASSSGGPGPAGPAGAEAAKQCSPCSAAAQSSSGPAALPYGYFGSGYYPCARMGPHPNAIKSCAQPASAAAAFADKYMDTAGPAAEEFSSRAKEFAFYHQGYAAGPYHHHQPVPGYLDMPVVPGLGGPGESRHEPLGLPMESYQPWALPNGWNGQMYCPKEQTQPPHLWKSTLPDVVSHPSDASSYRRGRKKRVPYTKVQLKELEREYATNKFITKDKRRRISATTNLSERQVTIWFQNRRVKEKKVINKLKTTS

z-score, inactive:
COc1ccc(O[C@H]2C=C[C@@H](c3ccccc3)O[C@@H]2CON=C2[C@H]3CCn4c(=O)n(-c5ccccc5)c(=O)n4[C@H]3[C@H](O)[C@@H]3O[C@H]23)cc1 -4.59, C[C@@H](c1ccccc1)N1C(=O)[C@H]2[C@H]3[C@H](O)[C@H](O)CC(=NOCc4ccccc4)[C@H]3CC[C@H]2C1=O 0.0197, O=C1C[C@@H](O)[C@@H](O)[C@@H]2[C@@H]3C(=O)N(c4cccc(Oc5ccccc5)c4)C(=O)[C@@H]3CC[C@H]12 -0.14, O=c1n(Cc2cc3c(cc2Cl)OCO3)c(=O)n2n1CC[C@@H]1C(=NOCc3ccccc3)[C@H]3O[C@H]3[C@@H](O)[C@@H]12 0.962, COC(=O)CC=C[C@@H](C)[C@@H](C=NO[C@H](C)c1cn([C@@H]2COC[C@H]2O)nn1)NS(=O)(=O)c1ccc(C)cc1 -1.63, CCOC(=O)[C@H](CC(C)C)NC(=O)CCC1CC(OC(=O)NCc2cccc3ccccc23)CC2(CCCC(COC(=O)NCCOC)O2)O1 (stereo partly specified) -3.68, CON=Cc1ccc(C(=O)N2[C@H](c3ccc(C)cc3)[C@@H](C)CC[C@H]2C(=O)OC)cc1 -3.49, CO[C@H]1COC(=O)[C@H](C)NC(=O)CC=C[C@@H](C)[C@H](OC)COC(=O)[C@@H](OCc2ccccc2)C=C[C@@H]1C -0.22, C#CCCCON=C1[C@H]2CCn3c(=O)n(-c4ccccc4)c(=O)n3[C@H]2[C@H](O)[C@@H]2O[C@H]12 0.241, CCOC(=O)[C@H](CC(C)C)NC(=O)CCC1CC(OC(=O)NCCc2ccc(F)cc2)CC2(CCCC(COC(=O)NCC3CCCCC3)O2)O1 (stereo partly specified) -7.04, O=C1C[C@@H](O)[C@@H](O)[C@@H]2[C@@H]3C(=O)N(C[C@@H]4CCCO4)C(=O)[C@@H]3CC[C@@H]12 0.368, CCN1C(=O)[C@H]2[C@H]3[C@H](O)[C@H](O)CC(=NNC(=O)OCc4ccc(OC)cc4)[C@@H]3CC[C@H]2C1=O -1.25, C#CCCCON=C1C[C@@H](O)[C@@H](O)[C@@H]2[C@@H]3C(=O)N(Cc4ccccc4)C(=O)[C@@H]3CC[C@@H]12 -0.417, CC(C)CON=C1[C@H]2CCn3c(=O)n(Cc4cc5c(cc4Cl)OCO5)c(=O)n3[C@H]2[C@H](O)[C@@H]2O[C@H]12 1.8, O=C1[C@H]2[C@H]3[C@H](O)[C@H](O)CC(=NOCc4ccccc4)[C@@H]3CC[C@H]2C(=O)N1Cc1ccc2c(c1)OCO2 -3.53, Cc1cc2c(c(=O)o1)[C@@H](O)[C@H]1O[C@H]1C2=O -1.3, CC(C)CON=C1C[C@@H](O)[C@@H](O)[C@@H]2[C@@H]3C(=O)N(c4ccc(F)cc4F)C(=O)[C@@H]3CC[C@H]12 -0.224, CON=C(C)CCC(=O)OC[C@H]1O[C@H](c2ccccc2)C=C[C@@H]1Oc1ccc(OC)cc1 -4.5, C#CCCCON=C1[C@H]2CCn3c(=O)n(C)c(=O)n3[C@H]2[C@H](O)[C@@H]2O[C@H]12 0.292, C[C@@H]1CC[C@H]2C(=O)O[C@@H](Cc3ccccc3)CN2[C@H]1c1ccc(Br)cc1 -1.7, CC(C)CON=C1C[C@@H](O)[C@@H](O)[C@@H]2[C@@H]3C(=O)N(c4cccc(Oc5ccccc5)c4)C(=O)[C@@H]3CC[C@@H]12 -0.0907, COc1ccc(O[C@H]2C=C[C@@H](c3ccccc3)O[C@@H]2COC(=O)CCC(C)=NO[C@@H]2O[C@H](COC(C)=O)[C@@H](OC(C)=O)[C@H](OC(C)=O)[C@H]2OC(C)=O)cc1 -4.34, C=CC[C@@H]1C=C[C@H](ON=C(C)CCC(=O)OC[C@H]2O[C@H](C#Cc3ccccc3)C=C[C@@H]2Oc2ccc(C)cc2)[C@@H](CO)O1 -4.14, CO[C@H]1COC(=O)[C@@H](C)COC(=O)[C@H](COCc2ccccc2)NC(=O)CC=C[C@H]1C -1.96, COc1cccc([C@H]2Oc3ccc(OC)cc3C(=NOC[C@@H](O)COCc3ccco3)[C@@H]2O)c1 -5.25, CC(C)(C)N1C(=O)[C@H]2[C@H]3[C@H](O)[C@H](O)CC(=O)[C@H]3CC[C@H]2C1=O 0.117
